{"source": "PubChem BioAssay AID1159580", "about": "(chemical genetic matrix, 2015)", "assay": "chemical genetic growth profiling, strain panel (AID 1159580);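 further: tested at 20 µM; growth read once vehicle control cultures reached saturation at 30 °C; 1 = growth at the plate median or of vehicle wells; lower values mean less growth of the strain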", "settings": "S. cerevisiae deletion strains, growth OD", "note": "Hit rate of the full screen: of about 5,500 compounds, about 2,000 (36%) were called active. Roughly 18% stayed inconclusive and do not appear here. The list shows a part of the results. Values without a mark were called inactive. No stated cut-off is given here; in the data, active means normalized growth mostly below about 0.91 (no sharp cut-off); inconclusive means no clear call, values can overlap the other calls; inactive means mostly above about 0.92."}
{"compound": "CCCN1CCC[C@@H]2Cc3[nH]ncc3C[C@H]21", "values": [{"measurement": "normalized growth", "setting": "locus YAL013W, strain DEP1, hits give low values", "value": 0.989}, {"measurement": "normalized growth", "setting": "locus YAL040C, strain CLN3, hits give low values", "value": 1.02}, {"measurement": "normalized growth", "setting": "locus YCL061C, strain MRC1 (second series), hits give low values", "value": 1}, {"measurement": "normalized growth", "setting": "locus YDR363W, strain ESC2, hits give low values", "value": 1.01}, {"measurement": "normalized growth", "setting": "locus YER002W, strain NOP16, hits give low values", "value": 1.01}, {"measurement": "normalized growth", "setting": "locus YMR263W, strain SAP30, hits give low values", "value": 0.994}, {"measurement": "normalized growth", "setting": "locus YMR307W, strain GAS1, hits give low values", "value": 0.985}, {"measurement": "normalized growth", "setting": "locus YNL128W, strain TEP1, hits give low values", "value": 1.02}, {"measurement": "normalized growth", "setting": "locus YNL175C, strain NOP13, hits give low values", "value": 1}, {"measurement": "normalized growth", "setting": "locus YNL197C, strain WHI3, hits give low values", "value": 1.02}, {"measurement": "normalized growth", "setting": "locus YNL224C, strain SQS1, hits give low values", "value": 1.01}, {"measurement": "normalized growth", "setting": "locus YNL322C, strain KRE1, hits give low values", "value": 1.01}, {"measurement": "normalized growth", "setting": "locus YOR083W, strain WHI5 (second series), hits give low values", "value": 1.02}]}
{"compound": "O=C(Oc1ccc2ccccc2c1C1SCCS1)c1ccc([N+](=O)[O-])o1", "values": [{"measurement": "normalized growth", "setting": "locus YAR019C, strain CDC15, hits give low values", "value": 0.952}, {"measurement": "normalized growth", "setting": "locus YBL105C, strain PKC1, hits give low values", "value": 0.958}, {"measurement": "normalized growth", "setting": "locus YBR135W, strain CKS1, hits give low values", "value": 0.966}, {"measurement": "normalized growth", "setting": "locus YBR136W, strain MEC1, hits give low values", "value": 0.957}, {"measurement": "normalized growth", "setting": "locus YBR160W, strain CDC28, hits give low values", "value": 0.947}, {"measurement": "normalized growth", "setting": "locus YDL017W, strain CDC7, hits give low values", "value": 0.958}, {"measurement": "normalized growth", "setting": "locus YDL028C, strain MPS1, hits give low values", "value": 0.942}, {"measurement": "normalized growth", "setting": "locus YDL101C, strain DUN1, hits give low values", "value": 0.943}, {"measurement": "normalized growth", "setting": "locus YDL108W, strain KIN28, hits give low values", "value": 0.955}, {"measurement": "normalized growth", "setting": "locus YDL132W, strain cdc53, hits give low values", "value": 0.973}, {"measurement": "normalized growth", "setting": "locus YDL214C, strain PRR2, hits give low values", "value": 0.912}, {"measurement": "normalized growth", "setting": "locus YDR052C, strain DBF4, hits give low values", "value": 0.973}, {"measurement": "normalized growth", "setting": "locus YDR054C, strain cdc34, hits give low values", "value": 0.97}, {"measurement": "normalized growth", "setting": "locus YDR226W, strain ADK1, hits give low values", "value": 0.933}, {"measurement": "normalized growth", "setting": "locus YDR477W, strain SNF1, hits give low values", "value": 0.901}, {"measurement": "normalized growth", "setting": "locus YER123W, strain YCK3, hits give low values", "value": 0.907}, {"measurement": "normalized growth", "setting": "locus YER133W, strain GLC7, hits give low values", "value": 0.953}, {"measurement": "normalized growth", "setting": "locus YFL009W, strain cdc4, hits give low values", "value": 0.964}, {"measurement": "normalized growth", "setting": "locus YFL029C, strain CAK1, hits give low values", "value": 0.948}, {"measurement": "normalized growth", "setting": "locus YFR003C, strain YPI1, hits give low values", "value": 0.957}, {"measurement": "normalized growth", "setting": "locus YFR019W, strain FAB1, hits give low values", "value": 0.923}, {"measurement": "normalized growth", "setting": "locus YFR028C, strain CDC14, hits give low values", "value": 0.946}, {"measurement": "normalized growth", "setting": "locus YGR040W, strain KSS1, hits give low values", "value": 0.919}, {"measurement": "normalized growth", "setting": "locus YGR052W, strain FMP48, hits give low values", "value": 0.966}, {"measurement": "normalized growth", "setting": "locus YGR092W, strain DBF2, hits give low values", "value": 0.86}, {"measurement": "normalized growth", "setting": "locus YHR030C, strain SLT2, hits give low values", "value": "0.698 (active)"}, {"measurement": "normalized growth", "setting": "locus YHR079C, strain IRE1, hits give low values", "value": 0.89}, {"measurement": "normalized growth", "setting": "locus YHR082C, strain KSP1, hits give low values", "value": 0.936}, {"measurement": "normalized growth", "setting": "locus YHR205W, strain SCH9, hits give low values", "value": 0.768}, {"measurement": "normalized growth", "setting": "locus YIL147C, strain SLN1, hits give low values", "value": 0.93}, {"measurement": "normalized growth", "setting": "locus YJL095W, strain BCK1, hits give low values", "value": 0.855}, {"measurement": "normalized growth", "setting": "locus YJL128C, strain PBS2, hits give low values", "value": 0.842}, {"measurement": "normalized growth", "setting": "locus YJL157C, strain FAR1, hits give low values", "value": 0.92}, {"measurement": "normalized growth", "setting": "locus YJR016C, strain ILV3, hits give low values", "value": 0.958}, {"measurement": "normalized growth", "setting": "locus YJR066W, strain TOR1 (second series), hits give low values", "value": 0.919}, {"measurement": "normalized growth", "setting": "locus YJR066W, strain TOR1, hits give low values", "value": 0.879}, {"measurement": "normalized growth", "setting": "locus YKL048C, strain ELM1, hits give low values", "value": 0.925}, {"measurement": "normalized growth", "setting": "locus YKL067W, strain YNK1, hits give low values", "value": 0.909}, {"measurement": "normalized growth", "setting": "locus YKL101W, strain HSL1, hits give low values", "value": 0.894}, {"measurement": "normalized growth", "setting": "locus YKL193C, strain SDS22, hits give low values", "value": 0.952}, {"measurement": "normalized growth", "setting": "locus YKL203C, strain TOR2, hits give low values", "value": 1.02}, {"measurement": "normalized growth", "setting": "locus YLR113W, strain HOG1, hits give low values", "value": "0.702 (active)"}, {"measurement": "normalized growth", "setting": "locus YLR133W, strain CKI1, hits give low values", "value": 0.919}, {"measurement": "normalized growth", "setting": "locus YLR403W, strain SFP1, hits give low values", "value": 0.919}, {"measurement": "normalized growth", "setting": "locus YML070W, strain DAK1, hits give low values", "value": 0.907}, {"measurement": "normalized growth", "setting": "locus YMR001C, strain CDC5, hits give low values", "value": 0.94}, {"measurement": "normalized growth", "setting": "locus YMR205C, strain PFK2 (second series), hits give low values", "value": 0.938}, {"measurement": "normalized growth", "setting": "locus YMR277W, strain FCP1, hits give low values", "value": 0.937}, {"measurement": "normalized growth", "setting": "locus YNL006W, strain LST8, hits give low values", "value": 0.955}, {"measurement": "normalized growth", "setting": "locus YNL020C, strain ARK1, hits give low values", "value": 0.917}, {"measurement": "normalized growth", "setting": "locus YNL161W, strain CBK1, hits give low values", "value": 0.957}, {"measurement": "normalized growth", "setting": "locus YNL183C, strain NPR1, hits give low values", "value": 0.951}, {"measurement": "normalized growth", "setting": "locus YNL207W, strain RIO2, hits give low values", "value": 0.963}, {"measurement": "normalized growth", "setting": "locus YNL222W, strain SSU72, hits give low values", "value": 0.939}, {"measurement": "normalized growth", "setting": "locus YNL307C, strain MCK1 (second series), hits give low values", "value": 0.901}, {"measurement": "normalized growth", "setting": "locus YOL078W, strain AVO1, hits give low values", "value": 0.962}, {"measurement": "normalized growth", "setting": "locus YOL136C, strain PFK27, hits give low values", "value": 0.886}, {"measurement": "normalized growth", "setting": "locus YOR061W, strain CKA2, hits give low values", "value": 0.921}, {"measurement": "normalized growth", "setting": "locus YOR119C, strain RIO1, hits give low values", "value": 0.973}, {"measurement": "normalized growth", "setting": "locus YOR231W, strain MKK1, hits give low values", "value": 0.878}, {"measurement": "normalized growth", "setting": "locus YOR329C, strain SCD5, hits give low values", "value": 0.957}, {"measurement": "normalized growth", "setting": "locus YPL031C, strain PHO85, hits give low values", "value": 0.917}, {"measurement": "normalized growth", "setting": "locus YPL153C, strain RAD53, hits give low values", "value": 0.909}, {"measurement": "normalized growth", "setting": "locus YPL204W, strain HRR25, hits give low values", "value": 0.906}, {"measurement": "normalized growth", "setting": "locus YPL209C, strain IPL1, hits give low values", "value": 0.964}, {"measurement": "normalized growth", "setting": "locus YPL256C, strain CLN2, hits give low values", "value": "0.807 (active)"}, {"measurement": "normalized growth", "setting": "locus YPR025C, strain CCL1, hits give low values", "value": 0.961}, {"measurement": "normalized growth", "setting": "locus YPR106W, strain ISR1, hits give low values", "value": 0.939}, {"measurement": "normalized growth", "setting": "locus YPR111W, strain DBF20, hits give low values", "value": 0.913}, {"measurement": "normalized growth", "setting": "strain NNK1, hits give low values", "value": 0.941}, {"measurement": "normalized growth", "setting": "strain TSCII, hits give low values", "value": 0.954}]}
